According to the supplement of paper PMC6992640:
± gives the standard deviation of the averaged measurements.

What was measured:
Experiment in all cases: cell viability (% of vehicle); higher = less cytotoxic
Conditions in all cases: 10 µM; 72 h
HCI01 = tested on: HCI01 (cells of a triple-negative basal-like breast cancer xenograft)
HCI03 = tested on: HCI03 (cells of an ER-positive luminal breast cancer xenograft)
HCI09 = tested on: HCI09 (cells of a triple-negative luminal androgen receptor type breast cancer xenograft)
HCI11 = tested on: HCI11 (cells of an ER-positive luminal breast cancer xenograft)
HCI13 = tested on: HCI13 (cells of an ER-positive luminal breast cancer xenograft)
HCI16 = tested on: HCI16 (cells of a triple-negative basal-like breast cancer xenograft)
UCD52 = tested on: UCD52 (cells of a triple-negative basal-like breast cancer xenograft)
WHIM2 = tested on: WHIM2 (cells of a triple-negative basal-like breast cancer xenograft)
WHIM30 = tested on: WHIM30 (cells of a triple-negative basal-like breast cancer xenograft)
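Note: PDX cells carrying CMV promoter-driven luciferase, viability read as total photon flux per second by IVIS imaging following D-luciferin, vehicle control 0.1% DMSO.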

| Compound | cell viability (HCI01) | cell viability (HCI03) | cell viability (HCI09) | cell viability (HCI11) | cell viability (HCI13) | cell viability (HCI16) | cell viability (UCD52) | cell viability (WHIM2) | cell viability (WHIM30) |
| --- | --- | --- | --- | --- | --- | --- | --- | --- | --- |
| Oc1cc(Cl)ccc1Oc1ccc(Cl)cc1Cl [Triclosan] | 73.5 ± 14 | 109 | 41.7 ± 24 | 71.7 | 66.4 ± 20 | 137 | 97.1 ± 9.6 | 49.5 ± 1.1 | 109.3 ± 1 |
| O.O=P1(N(CCCl)CCCl)NCCCO1 (stereo not given) [Cyclophosphamide monohydrate] | 133 ± 17 | 147 | 90.3 ± 17 | 125 | 140 ± 5.4 | 125 | 98.5 ± 2.4 | 106 ± 2.2 | 130 ± 8.5 |
| CN1[C@@H]2C[C@@H](O)C[C@H]1[C@@H]1O[C@@H]12 [Scopine] | 134 ± 21 | 138 | 110 ± 8.5 | 110 | 129 ± 14 | 99 | 103 ± 18 | 112 ± 21 | 144 ± 4 |
| NCCC(O)(P(=O)([O-])O)P(=O)([O-])O.[Na+].[Na+] [Pamidronate Disodium] | 85.1 ± 9.1 | 82.9 | 86.9 ± 2.1 | 80.8 | 95.2 ± 14 | 59.9 | 76.4 ± 15 | 75 ± 21 | 92.4 ± 13 |
| CCOC(=O)c1cncn1C(C)c1ccccc1.Cl (stereo not given) [Etomidate hydrochloride] | 137 ± 30 | 155 | 125 ± 37 | 117 |  | 117 | 97.3 ± 9.7 | 145 ± 30 | 76.4 ± 5.3 |
| CC(O)(CS(=O)(=O)c1ccc(F)cc1)C(=O)Nc1ccc(C#N)c(C(F)(F)F)c1 (stereo not given) [Bicalutamide] | 108 ± 8.9 | 113 | 90.6 ± 13 | 90.2 | 127 ± 3.6 | 108 | 89.7 ± 11 | 90.2 ± 6.4 | 108 ± 3.1 |
| CCC(COC(=O)c1cc(OC)c(OC)c(OC)c1)(c1ccccc1)N(C)C (stereo not given) [Trimebutine] | 116 ± 6.9 | 109 | 103 ± 7.8 | 92.9 |  | 135 | 84.9 ± 15 | 96.2 ± 2.8 | 111.2 ± 0.53 |
| c1ccc2c(c1)sc1ccccc12 [Dibenzothiophene] | 137 ± 39 | 105 | 87.3 ± 1.6 | 103 | 85 ± 12 | 123 | 115 ± 14 | 117 ± 11 | 98.7 ± 1 |
| CC(=O)OC1CC2CCC3C(CCC4(C)C3CC([N+]3(C)CCCCC3)C4OC(C)=O)C2(C)CC1[N+]1(C)CCCCC1.[Br-].[Br-] (stereo not given) [Pancuronium dibromide] | 99.4 ± 8.2 | 106 | 105 ± 2.1 | 93.3 |  | 95.5 | 79.4 ± 3.5 | 94.3 ± 4.8 | 103 ± 4.2 |
| Cc1cccc(C(C)c2cnc[nH]2)c1C.Cl (stereo not given) [Dexmedetomidine HCl] | 110 ± 1.2 | 103 | 91.2 ± 26 | 103 | 82.7 ± 11 | 89.9 | 86.7 ± 1.2 | 72.3 ± 17 | 112.3 ± 0.75 |
| Cl.NCC(O)c1ccc(O)cc1 (racemic) [(+,-)-Octopamine HCl] | 101 ± 10 | 119 | 93 ± 10 | 98.3 |  | 120 | 91.1 ± 16 | 87.9 ± 7.5 | 149.4 ± 0.28 |
| CCCN1CC(CSC)CC2c3cccc4[nH]cc(c34)CC21.CS(=O)(=O)O (stereo not given) [Pergolide mesylate] | 107.1 ± 0.5 | 92.4 | 106 ± 8.8 | 87.6 | 98.3 ± 5.6 | 124 | 76.5 ± 1.3 | 101 ± 14 | 110 ± 12 |
| O=C(O)CCCc1ccc(N(CCCl)CCCl)cc1 [Chlorambucil] | 109 ± 15 | 179 | 99.8 ± 1.1 | 92 | 113.2 ± 0.69 | 131 | 108 ± 4.7 | 96.7 ± 9.3 | 126 ± 8.3 |
| O=S(=O)(F)Cc1ccccc1 | 131 ± 25 | 127 | 89.27 ± 0.7 | 92.5 | 87.2 ± 19 | 100 | 106.1 ± 0.78 | 104 ± 31 | 111 ± 22 |
| C[N+]1(C)CCCC(OC(=O)C(O)(c2ccccc2)c2ccccc2)C1.[Br-] (stereo not given) [Mepenzolate Bromide] | 109 ± 6.9 | 133 | 103 ± 5.9 | 108 | 133 ± 27 | 108 | 87.5 ± 8.5 | 98.1 ± 7.5 | 128 ± 2.7 |
| CN1C(=O)CCS(=O)(=O)C1c1ccc(Cl)cc1 (stereo not given) [Chlormezanone] | 90 ± 11 | 118 | 92.3 ± 7.5 | 105 | 71.1 ± 7.2 | 122 | 104 ± 10 | 113 ± 12 | 172.2 ± 0.74 |
| OC(c1ccccc1)(c1ccccc1)C1CCNCC1 [Azacyclonol] | 98.1 ± 19 | 137 | 84.5 ± 38 | 93.8 | 79 ± 10 | 110 | 95.8 ± 10 | 109 ± 34 | 113 ± 2.1 |
| CN(C)C(=O)C(CCN1CCC(O)(c2ccc(Cl)cc2)CC1)(c1ccccc1)c1ccccc1.Cl [Loperamide HCl] | 102 ± 20 | 84.8 | 53.5 ± 15 | 98.7 | 79.2 ± 6.6 | 95.1 | 49.1 ± 1.4 | 59.8 ± 8.3 | 102 ± 9.7 |
| CN1C2CCC1CC(OC(=O)C(CO)c1ccccc1)C2 (stereo not given) [Hyoscyamine] | 135 ± 14 | 132 | 109 ± 16 | 94.3 | 145 ± 5.8 | 118 | 74.2 ± 7.5 | 93.8 ± 4 | 108 ± 3.8 |
| Br.CN1C2CC(OC(=O)C(CO)c3ccccc3)CC1C1OC12 (stereo not given) [Scopolamine hydrobromide] | 108 ± 3.9 | 120 | 91.5 ± 17 | 104 | 83.67 ± 0.26 | 127 | 90.98 ± 0.47 | 122 ± 1.4 | 133.3 ± 1.1 |
| CC(=Cc1csc(C)n1)C1CC2OC2(C)CCCC(C)C(O)C(C)C(=O)C(C)(C)C(O)CC(=O)O1 (stereo not given) [Epothilone B (EPO906, Patupilone)] | 154 ± 16 | 119 | 91.4 ± 4.8 | 99.2 | 111 ± 2.6 |  | 78.2 ± 9.1 | 75.9 ± 13 | 137 ± 13 |
| COc1cc2c(c(OC)c1OC)-c1ccc(OC)c(=O)cc1C(NC(C)=O)CC2 (stereo not given) [Colchicine] | 141 ± 19 | 109 | 120 ± 4.5 | 102 | 44.3 ± 2.3 | 108 | 146 ± 28 | 96 ± 9 | 145 ± 7.8 |
| Nc1nc(N)nc(NC2CC2)n1 [Cyromazine] | 111 ± 13 | 182 | 107 ± 1.9 | 97.8 | 109 ± 22 | 134 | 100 ± 2.3 | 105 ± 28 | 154 ± 13 |
| Cc1cccc(C)c1NC1=NCCCS1.Cl [Xylazine HCl] | 159 ± 36 | 120 | 110 ± 12 | 115 | 105 ± 6.4 | 124 | 92.3 ± 11 | 120 ± 7 | 127 ± 8 |
| CC(=O)O[C@@]12CO[C@@H]1C[C@@H](O)[C@@]1(C)C(=O)[C@@H](O)C3=C(C)[C@@H](O)C[C@@](O)([C@@H](OC(=O)c4ccccc4)[C@H]21)C3(C)C [10-DAB (10-Deacetylbaccatin)] | 138 ± 19 | 107 | 99.3 ± 2.1 | 108 | 97.8 ± 2.6 | 126 | 79.2 ± 2.9 | 84.7 ± 18 | 126 ± 7.2 |
